Measurements taken from PubChem BioAssay (NCATS).
Records with an inconclusive call do not appear. A number with no mark means an inactive call. Activity calls are given as the source filed them. Calls come from the whole dose curve; as a rule, active = well fitted curve in the direction sought with a large enough effect; inconclusive = small, poorly fitted or top-dose-only effect, or another doubt; inactive = no such curve, though single readings can be large; an effect the other way counts as inactive or inconclusive.

How the values were obtained:
OV90 = assay: Primary qHTS to identify gynecologic anti-cancer compounds using libraries of approved drugs and bioactive compounds (AID 1345084); settings: Gynecologic cancer cell panel viability, ATPlite luminescence, 48 h; series mostly up to 57.5 µM; note: nearly all actives have a fitted effect of over 55% in size
Method in brief: (§1)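 Five-point cytotoxicity, 48 h drug exposure at 37 C, 5% CO2, on cells seeded 16 h beforehand. ATP content read by ATPlite luminescence.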

SKOV3 = assay: as above; settings: Gynecologic cancer cell panel viability, ATPlite luminescence, 48 h; series mostly up to 57.5 µM
Method in brief: as §1

[1] = qHTS assay to identify inhibitors of the type 1 interferon - major histocompatibility complex class I in skeletal muscle: Counter screen cell viability and HiBit confirmation (AID 1347412); settings: iHSKM muscle cells + IFN-b, HiBiT or CellTiter-Glo, 24 h; for activity change, negative = inhibition: at 45.9 µM (top of the series); for all read-outs here: nearly all actives have a fitted effect of over 60% in size
Method in brief: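 Luminescence read-out: Nano-Glo HiBiT lytic signal from C-terminally HiBiT-tagged HLA-B in CRISPR-edited human myoblasts, plus CellTiter Glo ATP as viability counter screen. IFN-beta 4.0 ng/ml; 24 hrs treatment at 37 C, 5% CO2.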

PA-1 = assay: Primary qHTS to identify gynecologic anti-cancer compounds using libraries of approved drugs and bioactive compounds (AID 1345084); settings: Gynecologic cancer cell panel viability, ATPlite luminescence, 48 h; series mostly up to 57.5 µM; note: nearly all actives have a fitted effect of over 55% in size
Method in brief: as §1

Tov-21-G = assay: as above; settings: Gynecologic cancer cell panel viability, ATPlite luminescence, 48 h; series mostly up to 57.5 µM
Method in brief: as §1

Tov112D = assay: as above; settings: Gynecologic cancer cell panel viability, ATPlite luminescence, 48 h; series mostly up to 57.5 µM
Method in brief: as §1
% is set by controls: 0 for no effect and ±100 for the full control effect; potency is the fitted concentration of half-maximal effect.

## Cc1cc(CN2CCN(c3c(Br)cnc4nc(-c5ccc(N6CCN(C)CC6)cc5)[nH]c34)CC2)no1
OV90
  Potency: inactive
SKOV3
  Potency: inactive
[1]; HiBiT
  Potency: 8.83 µM (active)
[1]; Viability
  Potency: 11.1 µM (active)

## NC(=O)c1c(OCc2c(F)cc(Br)cc2F)nsc1NC(=O)NCCCCN1CCCC1
OV90
  Potency: inactive
[1]; HiBiT
  activity change, negative = inhibition: -22.6%

## COCCOc1ccc2c(c1)ncn2-c1ccc2cccc(N3CCC(N)CC3)c2n1
PA-1
  Potency: 7.94 µM (active)

## O=C(c1ccc(Nc2nccc(-c3cc4ccccc4s3)n2)cc1)N1CCC(N2CCCC2)CC1
OV90
  Potency: inactive
SKOV3
  Potency: 25.1 µM (active)
Tov-21-G
  Potency: 28.2 µM (active)
Tov112D
  Potency: inactive
[1]; HiBiT
  Potency: 17.6 µM (active)

## Cc1cc(C(=O)N2CCN(c3cccc(Cl)c3)CC2)n(-c2ccccc2)n1
OV90
  Potency: inactive
PA-1
  Potency: 5.01 µM (active)
Tov112D
  Potency: 3.98 µM (active)
[1]; Viability
  activity change, negative = inhibition: -19.8%

## CNC(=O)c1c(F)cccc1Nc1nc(Nc2cc3c(cc2OC)CCN3C(=O)CN(C)C)nc2[nH]ccc12
OV90
  Potency: inactive
Tov-21-G
  Potency: inactive
Tov112D
  Potency: inactive
[1]; Viability
  Potency: 24.9 µM (active)

## O=C(CCCCCCNC(=O)c1cnc(N(c2ccccc2)c2ccccc2)nc1)NO
OV90
  Potency: 8.91 µM (active)
PA-1
  Potency: 3.16 µM (active)
Tov112D
  Potency: 28.2 µM (active)

## CN1CCC(CNc2ccc3ncc(-c4cccc(OC(F)(F)F)c4)n3n2)CC1
OV90
  Potency: inactive
PA-1
  Potency: inactive
Tov-21-G
  Potency: inactive
Tov112D
  Potency: inactive
[1]; HiBiT
  Potency: 22.2 µM (active)
[1]; Viability
  Potency: 31.3 µM (active)

## O=C(O)C1(Cc2cccc(Nc3nccs3)n2)CCC(Oc2cccc(Cl)c2F)CC1 (configuration not stated)
OV90
  Potency: inactive
Tov112D
  Potency: 1 µM (active)

## CC(C)c1cc(-c2n[nH]c(=O)n2-c2ccc3c(ccn3C)c2)c(O)cc1O
OV90
  Potency: 2.51 µM (active)
PA-1
  Potency: 0.251 µM (active)
Tov-21-G
  Potency: 0.282 µM (active)
[1]; HiBiT
  Potency: 0.0176 µM (active)

## O=C(Nc1nc2cccc(-c3ccc(CN4CCS(=O)(=O)CC4)cc3)n2n1)C1CC1
OV90
  Potency: inactive
SKOV3
  Potency: inactive

## Cc1cn2cc(C(=O)N(C)CCO)cc(N[C@@H]3CCOc4cccc(C)c43)c2n1
OV90
  Potency: inactive
SKOV3
  Potency: inactive
Tov-21-G
  Potency: inactive
Tov112D
  Potency: inactive

## CCOC(=O)C1=C(C)NC2=C(C(=O)CC(C)(C)C2)C1c1ccc(-c2ccccc2)cc1 (configuration not stated)
OV90
  Potency: inactive
SKOV3
  Potency: 10 µM (active)
Tov112D
  Potency: 31.6 µM (active)
[1]; HiBiT
  Potency: 2.49 µM (active)
[1]; Viability
  activity change, negative = inhibition: -16.2%

## NCC(=O)Nc1ccc(-n2nc(C(F)(F)F)cc2-c2ccc3c(ccc4ccccc43)c2)cc1
OV90
  Potency: inactive
SKOV3
  Potency: inactive
Tov112D
  Potency: inactive

## NC(=O)c1cccc2cn(-c3ccc([C@@H]4CCCNC4)cc3)nc12
OV90
  Potency: inactive
SKOV3
  Potency: inactive
Tov-21-G
  Potency: inactive

## c1nc2nc(Nc3ccc(N4CCOCC4)cc3)nc(NC3CCCCC3)c2[nH]1
OV90
  Potency: inactive
Tov112D
  Potency: inactive
[1]; HiBiT
  Potency: 6.25 µM (active)

## Nc1cc(C(F)(F)F)c(-c2cc(N3CCOCC3)nc(N3CCOCC3)n2)cn1
OV90
  Potency: 10 µM (active)
PA-1
  Potency: 6.31 µM (active)
Tov112D
  Potency: 2.82 µM (active)

## CS(=O)(=O)c1ccc(-c2cnc(N)c(C(=O)Nc3ccccc3)n2)cc1
OV90
  Potency: inactive
Tov-21-G
  Potency: 8.91 µM (active)
Tov112D
  Potency: inactive

## Cc1nc(Nc2n[nH]c3c2CN(C(=O)N[C@H](CN(C)C)c2ccccc2)C3(C)C)c2sccc2n1
OV90
  Potency: 1.58 µM (active)
SKOV3
  Potency: 7.08 µM (active)
Tov112D
  Potency: 8.91 µM (active)
[1]; HiBiT
  Potency: 0.0625 µM (active)
[1]; Viability
  activity change, negative = inhibition: 5.01%

## COc1cc2c(Oc3ccc(-c4cnc(Nc5ccc(F)cc5)n(C)c4=O)cc3F)ccnc2cc1OCCCN1CCOCC1
OV90
  Potency: inactive
SKOV3
  Potency: inactive

## CC(=O)Nc1sc2c(c1-c1nc3ccccc3s1)CNC2
OV90
  Potency: inactive
PA-1
  Potency: 31.6 µM (active)
Tov112D
  Potency: inactive

## COc1cc(C(=O)N2CCC(N3CCN(C)CC3)CC2)ccc1Nc1ncc2c(n1)N(C)c1ccccc1C(=O)N2C
OV90
  Potency: inactive
SKOV3
  Potency: 8.91 µM (active)
[1]; Viability
  activity change, negative = inhibition: -1.11%

## COc1ccc(C(=O)CC2(O)C(=O)Nc3c(Cl)ccc(Cl)c32)cc1 (configuration not stated)
OV90
  Potency: inactive
PA-1
  Potency: 8.91 µM (active)
Tov112D
  Potency: 3.98 µM (active)

## C[C@@H](Oc1cc(-c2cnn(C3CCNCC3)c2)cnc1N)c1c(Cl)ccc(F)c1Cl
OV90
  Potency: 25.1 µM (active)
PA-1
  Potency: 14.1 µM (active)
Tov-21-G
  Potency: 14.1 µM (active)
Tov112D
  Potency: inactive
[1]; HiBiT
  Potency: 17.6 µM (active)
[1]; Viability
  Potency: 27.9 µM (active)

## Cc1ccc(C(N)=O)cc1Nc1nccc(-c2cn(C(C)C)c3cnccc23)n1
OV90
  Potency: 17.8 µM (active)
Tov-21-G
  Potency: 14.1 µM (active)
Tov112D
  Potency: 17.8 µM (active)
[1]; HiBiT
  Potency: 2.49 µM (active)
[1]; Viability
  activity change, negative = inhibition: 26.3%

## CC1(C)CC(=O)c2c(C(F)(F)F)nn(-c3ccc(C(N)=O)c(NC4CCC(OC(=O)CN)CC4)c3)c2C1 (configuration not stated)
OV90
  Potency: 0.355 µM (active)
PA-1
  Potency: 0.316 µM (active)
Tov-21-G
  Potency: 0.355 µM (active)
[1]; HiBiT
  Potency: 0.0557 µM (active)
